# Source: PubChem BioAssay
# aSyn rescue: inhibitors of alpha-synuclein toxicity in yeast; AID 652106; Yeast expressing alpha-synuclein, growth rescue, BacTiter-Glo, 24 h; 370,000 compounds, 0.14% hits; Potency, µM (titrated, usually from 46.1 µM), usual class: activators; note: nearly all actives have a fitted effect of over 65% in size
#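 Rescue of yeast growth: cells expressing toxic alpha-synuclein, induced in galactose at OD600 0.02, incubated with compound 24 h at 30 C. ATP luminescence quantified growth; inhibitors of toxicity appear as activators.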
# FUS suppressor: suppressors of FUS proteinopathy in yeast. S. cerevisiae FUS-expressing, growth rescue, OD600, 24 h. Potency, µM (doses to about 76.6 µM), hits mostly activators. 390,000 compounds, 0.24% hits. AID 1347120; note: nearly all actives have a fitted effect of over 55% in size
#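 Cultures pregrown in 2.5% raffinose medium are shifted to minimal medium containing 2% galactose to express toxic FUS. Compounds are tested at several concentrations. After 24hr at 30C, growth is quantified at 600 nm absorbance.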
# PTHR1 ag: agonists of human PTHR1 parathyroid hormone receptor. HEK293 GP2 PTHR1 cells, GloSensor cAMP luminescence, 1 h. Potency, µM (top dose mostly 115 µM), usual class: activators. 410,000 compounds, 0.075% hits. AID 743266; note: nearly all actives have a fitted effect of over 55% in size
# Target sequence (Q03431 whole entry, looked up): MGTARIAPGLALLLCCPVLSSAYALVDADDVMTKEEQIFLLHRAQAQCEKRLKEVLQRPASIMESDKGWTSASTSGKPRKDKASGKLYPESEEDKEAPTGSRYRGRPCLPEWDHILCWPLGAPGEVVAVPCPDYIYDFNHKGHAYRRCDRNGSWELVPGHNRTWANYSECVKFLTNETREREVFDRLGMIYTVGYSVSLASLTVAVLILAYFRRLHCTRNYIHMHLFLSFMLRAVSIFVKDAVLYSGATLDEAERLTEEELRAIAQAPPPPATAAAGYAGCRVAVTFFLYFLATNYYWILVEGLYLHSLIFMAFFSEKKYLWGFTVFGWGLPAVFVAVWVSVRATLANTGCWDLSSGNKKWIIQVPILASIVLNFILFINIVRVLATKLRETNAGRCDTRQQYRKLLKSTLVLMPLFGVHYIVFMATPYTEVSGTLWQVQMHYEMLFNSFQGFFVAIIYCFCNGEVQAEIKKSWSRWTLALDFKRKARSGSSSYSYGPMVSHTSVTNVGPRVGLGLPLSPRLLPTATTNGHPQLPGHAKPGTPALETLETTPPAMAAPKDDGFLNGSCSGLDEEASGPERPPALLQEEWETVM
#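 HEK-293-derived GP2 cells expressing PTHR1 and a GloSensor cAMP reporter, 3,000/well, plated overnight, given luciferin plus IBMX (each 0.5 mM as added) for 1 h at 37 °C, then compound for 1 h at 37 °C. Luminescence was read after 15 min at room temperature.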
# Abeta rescue: A-beta toxicity reversal in yeast; yeast expressing A-beta42, growth rescue, OD600, 48 h; response scale: 0% DMSO, 100% iron-clioquinol control; Potency, µM (highest dose often 46.1 µM), usual class: activators; 410,000 compounds, 0.063% hits; AID 1347071; note: nearly all actives have a fitted effect of over 55% in size
#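 Yeast growth medium received pinned compounds, then yeast cells expressing toxic A-beta were added; plates incubated at 30 C for 48 hr. Growth read as absorbance at 600 nm, normalized to DMSO and equimolar FeCl3 plus clioquinol controls.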
# LDHA block: LDHA (human) enzyme inhibition | P00338 | purified LDHA, NADH/diaphorase-resazurin fluorescence; active compounds read low | activity change, % (values are at about 110 or 230 µM) | 480,000 compounds, 0.15% hits | AID 1347041; in the data active = activity change below about -30%; inconclusive = mostly about -25% to -30%
#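 Resorufin fluorescence (ex540/em590), read at 0 and 20 min after diaphorase/resazurin addition, reports the NADH left after a 5 min room-temperature reaction of 2 nM human LDH5 with 0.06 mM NADH and 0.2 mM pyruvate.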
# TDP43 rescue: TDP-43 toxicity inhibition in yeast; TDP-43 expressing yeast growth rescue, BacTiter-Glo, 24 h; Potency, µM (top dose mostly 46.1 µM), hits mostly activators; 410,000 compounds, 1.8% hits; AID 652104; note: nearly all actives have a fitted effect of over 50% in size
#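 Growth rescue of TDP-43-toxic yeast measured as ATP luminescence (BacTiter-Glo). Cells grown to mid-log in raffinose, induced in galactose at OD600=0.02, exposed to compound 24 hr at 30 deg C.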
# Hits are given with their value; 0 = inactive; ? = inconclusive; - = no result given; ! = not active in a repeat; [ ] = another dose, or the depositor's remark. Most compounds without a hit are left out; they make up all but 1.9% or so of the library. Unless noted, calls come from the whole dose curve; as a rule, active = well fitted curve in the direction sought with a large enough effect; inconclusive = small, poorly fitted or top-dose-only effect, or another doubt; inactive = no such curve, though single readings can be large; an effect the other way counts as inactive or inconclusive.
SMILES,aSyn rescue,FUS suppressor,PTHR1 ag,Abeta rescue,LDHA block,TDP43 rescue
Cc1cc(C(=O)O)cs1,-,-,-,-,0,-
CC(CCc1ccccc1)NC(=O)c1nccnc1N (stereo not given),-,-,-,-,0,-
COCCn1c(SC(C)C(=O)Nc2ccc(Cl)cn2)nc2ccccc21 (stereo not given),-,-,-,-,0,-
COc1ccc(Cl)cc1NC(=O)C1CCCN(c2ncnc3c2nc2n3CCCCC2)C1 (stereo not given),0,0,0,0,0,14µM
Cn1c(C=C(C#N)C#N)ccc1-c1cc(Cl)cc(Cl)c1,-,-,-,-,0,-
CC[C@]12c3[nH]c4ccccc4c3CCN1C(=O)C(CC(=O)NC/C=C(\C)CCC=C(C)C)C[C@@H]2C(=O)N1CCN(C(=O)C2CC2)CC1 (stereo not given in full),0,18µM,0,0,0,0
CCCCN(Cc1ccccc1)c1ccc(NS(=O)(=O)c2cc(C)cc(C)c2)cc1C(=O)O,-,-,-,-,0,-
COc1ccc(C(O)c2nc(-c3cccs3)cs2)cc1 (stereo not given),0,0,0,0,0,15.8µM
CCn1c(SCC(=O)N(C)Cc2ccc(-c3ccc(Br)cc3)o2)nnc1C1CC1,-,-,-,-,0,-
CCn1c(C)c(/C=C/c2cc[n+](C)cc2)c2cc(C)ccc21,-,-,-,-,0,-
Cc1sc(NC(=O)C2CC2)c(C#N)c1C,-,-,-,-,0,-
C=CCN1c2ccc(Br)cc2C(=O)CS1(=O)=O,0,0,0,0,0,20µM
Cc1ccc(Nc2cc(C)c(O)c(C)c2)cc1,0,0,0,0,0,13µM
Cc1ccc(C)c(S(=O)(=O)N2CCN(c3nc(-c4cccnc4)nc4ccccc34)CC2)c1,0,0,0,0,0,15.8µM
Cc1ccc(CNc2nc3c(c(=O)n(C)c(=O)n3C)n2Cc2cccc3ccccc23)cc1,-,-,-,-,0,-
COc1ccc(C(C)(C)C)cc1-c1csc(N)n1,-,-,-,-,0,-
CCc1ccc(-c2csc(Nc3ccc(O)c(C(=O)O)c3)n2)cc1,-,-,-,-,0,-
COc1ccc(Cn2cc(CN3CCc4onc(-c5ccc(Br)cc5)c4C3=O)nn2)cc1,0,?,0,0,0,17.8µM
COc1ccc(C(=O)c2coc3ccc(OC(C)=O)cc23)cc1,0,0,0,0,0,13µM
COc1ccc2nc(C)c(C(=O)Oc3ccc(C4SCCS4)cc3OC)cc2c1,-,-,-,-,0,-
COc1ccc(OC)c(NC(=O)c2nc(S(=O)(=O)Cc3ccc(F)cc3)ncc2Cl)c1,-,0,0,0,0,3.16µM
C/C(=N\OC(=O)c1ccc(F)cc1)c1sc(-c2ccccc2)nc1C,0,0,0,0[9.22 µM],0,0
COc1ccc(-c2csc(Nc3ccccn3)n2)cc1OC,0,0,0,0,0,12.6µM
CC(=O)/C=C\c1ccc(OC(=O)c2cccnc2)cc1,0,0,0,0,0,20µM
CC(=O)c1ccc(NC(=O)c2nc(-c3ccccc3)n(-c3ccccc3Cl)n2)cc1,-,?,0,0,0,14.1µM
SMILES,aSyn rescue,FUS suppressor,PTHR1 ag,Abeta rescue,LDHA block,TDP43 rescue
Clc1ccc(-c2nc3ccc(Cl)cn3c2Cc2ccccc2)cc1,0,0,0,0,0,20µM
COc1cccc(Nc2ccc3cc(S(=O)(=O)N4CCC(C)CC4)ccc3n2)c1,-,0,0,0,0,13µM
CCn1cc(C(=O)NCc2ccco2)c(=O)c2cc(S(=O)(=O)N3CCc4ccccc4C3)ccc21,0,6.31µM,0,0,0,0
CCC(O)c1cc2c(cc1NC(=O)c1cccs1)OCCO2 (stereo not given),0,0,0,0[9.22 µM],0,0
Fc1ccc(C2=CC(c3ccc(Br)o3)n3ncnc3N2)cc1 (stereo not given),0,-,0,0,0,17.8µM
COc1cccc(Nc2nc3ccccc3n3cnnc23)c1,0,0,0,0,0,13µM
CCOC(=O)CS(=O)(=O)c1nc(-c2ccc(F)cc2)cc(C(F)(F)F)n1,0,0,0,0,0,22.4µM
CC(C)NC(=O)CCC(=O)c1ccc2c(c1)CCC2,-,-,-,-,0,-
Cc1cc(C(=O)CSc2nnc(C(C)Oc3ccc(F)cc3)o2)c(C)n1Cc1ccco1 (stereo not given),-,-,-,-,0,-
CCn1c(COc2cccc(C)c2)nnc1SCC(=O)Nc1cccc(C(=O)O)c1,0,0,0,0,0,0
O=C(Nc1ccc(Cl)cc1)N1CCC(c2ccccc2)C1 (stereo not given),0,0,0,0,0,11.2µM!
CCn1nc(C(=O)NCC(c2ccco2)N2CCCC2)c2ccccc2c1=O (stereo not given),-,-,-,-,0,-
O=C(Nc1ccc2nc[nH]c(=O)c2c1)c1ccc(Cl)cc1Cl,-,-,-,-,0,-
Cc1c(C(=O)NCc2ccc3c(c2)OCO3)oc2ccccc12,0,0,0,0,0,16µM
COc1ccccc1NC(=O)C1=C(C)Nc2nc(SC)nn2C1c1cccnc1 (stereo not given),-,-,-,-,0,-
CN(C)c1ncccc1CNC(=O)c1nccnc1N,-,-,-,-,0,-
COc1ccc(C)cc1NC(=O)C(Sc1nnc(-c2ccncc2)n1-c1ccc(Cl)cc1)c1ccccc1 (stereo not given),0,22.4µM,0,0,0,0
CC(C)CCn1c(N2CCC(C(N)=O)CC2)nc2c1c(=O)n(C)c(=O)n2C,-,-,-,-,0,-
CCCNC(=O)OCc1cccnc1Sc1ccc(C)cc1,0,0,0,0,0,20µM
Cc1nc(COc2ccccc2Cl)sc1-c1ccnc(N)n1,0,0,0,0,0,11µM
CCC(C)NC(=S)N(C)N (stereo not given),-,-,-,-,0,-
Fc1cccc(-c2nc(COc3ccc(Oc4ccccn4)cc3)co2)c1,-,-,-,-,0,-
CC1CCCC(NC(=O)/C(C#N)=C\c2ccccc2)C1C (stereo not given),-,-,-,-,0,-
O=C1NC(C(=O)O)=CC(c2cc(Cl)ccc2Cl)N1 (stereo not given),-,-,-,-,0,-
Cn1nc(C(=O)OCC(=O)NCc2ccco2)c2ccccc2c1=O,-,-,-,-,0,-
Cc1ccc2ccc(C(Nc3ccccc3)c3ccc(F)cc3)c(O)c2n1 (stereo not given),0,0,0,?,0,3.16µM
Cc1cccc(-n2cc(-c3ccccc3)c3c(NC4CCCC4)ncnc32)c1,-,0,0,0,0,20µM
COc1ccc(CC(=O)N2N=C(c3cccc(Br)c3)CC2(O)C(F)(F)F)cc1 (stereo not given),-,-,-,-,0,-
O=C1N[C@@H](Cc2ccccc2)C(=O)N2[C@H]3Nc4ccccc4[C@@]3([C@]34C[C@H]5C(=O)N[C@@H](Cc6ccccc6)C(=O)N5[C@H]3Nc3ccccc34)C[C@@H]12,0,?,0,0,0,0
